GPR151 ag: activates the human receptor GPR151 | 650,000 tested, 1% active | AID 1508602 | activation, % at 11.2 µM | Q8TDV0 | PathHunter beta-arrestin GPR151 cells, luminescence; in the data active = activation above about 4.9%;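 also: 0% = median of compound wells and 100% = cells with positive control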
Target sequence (Q8TDV0 whole entry, looked up): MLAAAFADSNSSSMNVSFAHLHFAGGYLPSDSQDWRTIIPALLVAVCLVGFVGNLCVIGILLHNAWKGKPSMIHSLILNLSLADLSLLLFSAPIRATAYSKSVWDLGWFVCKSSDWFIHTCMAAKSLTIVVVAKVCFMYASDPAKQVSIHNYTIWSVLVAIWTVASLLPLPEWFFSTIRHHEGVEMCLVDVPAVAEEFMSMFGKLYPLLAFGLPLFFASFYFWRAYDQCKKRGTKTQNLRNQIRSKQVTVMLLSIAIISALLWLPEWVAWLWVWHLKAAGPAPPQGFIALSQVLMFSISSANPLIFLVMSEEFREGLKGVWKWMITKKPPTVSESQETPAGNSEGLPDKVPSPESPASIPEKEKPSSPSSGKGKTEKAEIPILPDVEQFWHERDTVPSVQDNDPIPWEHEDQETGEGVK
FBW7 act: activators of human E3 ligase FBW7. Q969H0. AlphaScreen FBW7–phospho-cyclin E peptide binding, activator screen. normalized activity (activation), % at 26.1 µM. 650,000 tested, 0.13% active; in the data active = normalized activity above about 1.9%;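 also: purified mutant Fbw7 with reduced substrate affinity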
MITF inh: blocks human microphthalmia-associated transcription factor; inhibition, % at 2.6 µM; O75030; 650,000 tested, 0.91% active; AlphaScreen MITF homodimerization, bead proximity signal; in the data active = inhibition above about 50%;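 also: 0% = vehicle wells with protein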
TEAD-YAP inh: TEAD-YAP interaction inhibition; 640,000 tested, 1.4% active; HEK-TIYL cells, TEAD-Gal4/YAP UAS-luciferase luminescence; AID 1259422; inhibition, % at 9.12 µM; in the data active = inhibition above about 32%;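 also: 0% = median of test compound wells and 100% = reference inhibitor wells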
GPR151 conf act: confirmation of human GPR151 activators | shares compounds with GPR151 ag | GPR151 PathHunter beta-arrestin cells, luminescence, 90 min; % of EA-reagent control over plate median | activation, % at 11.2 µM | 6,700 tested, under 10 active | AID 1508609;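 active = mean percent activation across replicates above the confirmation screen cutoff of 4.91%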
GPR119 counter: counter-screen for GPR151 activators: effect on human GPR119. shares compounds with GPR151 ag. GPR119 PathHunter beta-arrestin cells, luminescence, 90 min; 0 = compound-well median, 100 = enzyme-acceptor control. activation, % at 11.2 µM. 6,700 tested, 0.3% active. AID 1508611;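 active = mean percent activation in the counterscreen above 29.09%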;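 also: counterscreen on off-target GPR119 to flag nonselective hits from the GPR151 activator screen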
An asterisk follows results filed as active; · = no result shown. Rows were chosen to be rich in hits. Some 3.5% of all compounds tested hit in one or more screens of this group.

SMILES	GPR151 ag	FBW7 act	MITF inh	TEAD-YAP inh	GPR151 conf act	GPR119 counter
Cc1ccc(S(=O)(=O)N2CCOC(c3ccccc3)C2)cc1 (configuration not stated)	-1	0	3	-10	·	·
CCc1c(C)nc2cc(-c3ccc(OC)c(OC)c3)nn2c1NCCCn1ccnc1	6.3*	0	13	-51	1	9
N#C/C(=C\c1ccccc1OCc1ccc([N+](=O)[O-])cc1)C(=O)NCC1CCCO1 (configuration not stated)	-1	0	3	-8	·	·
c1ccc(OCCCn2ccnc2)cc1	0	0	-1	7	·	·
CC(C)c1ccc(NC(=O)C2CCN(C(=O)N3CCOc4ccccc43)CC2)cc1	-1	0	-2	2	·	·
Cc1nnc(NC(=O)CN2CCC(O)(c3ccc(F)cc3)CC2)s1	6.8*	0	-2	2	0	6
Cc1cc(I)ccc1NC(=O)Cc1ccccc1	6.1*	0	-2	4	0	-1
Nc1nnc(SCC(=O)Nc2cccc(Br)c2)s1	1	0	-5	-12	·	·
CC(=O)N1c2ccc(S(=O)(=O)N3CCCC3C(=O)Nc3nc(C)cs3)cc2CC1C (configuration not stated)	5.0*	0	5	10	0	2
Cc1ccc2nc(C3CCN(C(=O)Cn4nnnc4CN(C)C(C)C)CC3)[nH]c2c1	-1	0	8	6	·	·
Cc1ccc(-c2c(Nc3ccc(Cl)cc3)c(=O)c2=O)cc1	5.0*	0	3	-3	2	8
Cc1ccc(NS(=O)(=O)c2ccc(NC=O)cc2)cc1C	5.8*	0	5	15	0	-2
COc1ccccc1C1(O)CCN(Cc2cccnc2)CC1	0	0	6	7	·	·
Cc1ccc([N+](=O)[O-])cc1S(=O)(=O)Nc1ccc(OCC(N)=O)cc1	0	0	-9	-6	·	·
COc1ccc(OC)c(C(=O)COC(=O)c2cc(C)oc2C)c1	13*	0	-3	-8	1	11
Cc1ccccc1OCC(=O)N/N=C/c1ccc(O)cc1	0	0	12	0	·	·
CCN(CC)C(=O)[C@@H]1C[C@@H](NCc2cc(C)ccc2C)CN1Cc1cccnc1	3	0	11	0	·	·
O=C(COc1ccccc1[N+](=O)[O-])NC(=S)Nc1ccccc1N1CCOCC1	-1	0	3	-7	·	·
O=C1CCCC2=C1C(c1ccccc1F)n1c(nc3ccccc31)N2 (configuration not stated)	9.6*	0	16	0	2	-5
COc1cccc(CNC(=O)c2ccc(CNc3c(N4CCOCC4)c(=O)c3=O)cc2)c1	8.6*	0	1	-12	-1	-6
Cn1c(=NC(=O)c2cccs2)sc2cc3c(cc21)OCCO3	0	0	-14	26	·	·
CCN1CCN(C(=O)CN(c2cc([N+](=O)[O-])ccc2OC)S(C)(=O)=O)CC1	0	0	27	2	·	·
CC(C)(C)c1ccc2c(c1)N(CC(=O)NC1CCCCCC1)C(=O)CO2	5.5*	0	7	-9	1	2
COc1ccc(C2Oc3c(OC)cccc3C3CC(c4ccco4)=NN32)cc1 (configuration not stated)	-1	0	13	-68	·	·
COc1ccccc1C(=O)N/N=C(\C)CC(=O)Nc1ccccc1Br	7.6*	0	-1	-41	0	9
SMILES	GPR151 ag	FBW7 act	MITF inh	TEAD-YAP inh	GPR151 conf act	GPR119 counter
CCN(CC)C(=O)c1sc(NC(=O)c2cccnc2)c(C(=O)OC)c1C	0	0	14	-3	·	·
CCOC(=O)c1nn(-c2ccc(C)cc2)c(=O)c2c(NC(=O)c3cccs3)scc12	-1	0	5	-1	·	·
COc1ccc(-c2nc(Nc3ccccc3)c3ncn(-c4ccsc4)c3n2)cn1	-2	0	16	0	·	·
COc1ccc(Cn2c(C)nc3cc(NC(=O)c4ccccc4)c(C)nc32)cc1	0	0	-1	-5	·	·
O=C(COC(=O)c1ccc(OC(F)F)cc1)Nc1cccnc1Cl	12*	0	12	-3	-1	5
COc1cc(Cl)c(S(=O)(=O)N2CCN(Cc3ccccc3)CC2)cc1Cl	6.5*	0	11	5	0	-17
COc1cc(NC(=O)c2ccccc2[N+](=O)[O-])ccc1Cl	-2	0	13	-3	·	·
Cc1ccc(C)c(-n2c(C)cc(/C=C3/C(=N)N4C=CSC4=NC3=O)c2C)c1	1	0	17	18	·	·
COc1cc2c(cc1OC)C(COc1ccc(F)cc1)NCC2 (configuration not stated)	7.1*	0	1	6	0	1
CCOC(=O)C1=C(C)N=c2s/c(=C\c3ccc(C)cc3)c(=O)n2C1c1ccccc1OC (configuration not stated)	8.6*	0	-11	6	-1	-14
CN(C)c1ccc(-c2nccnc2NS(=O)(=O)c2ccc(Cl)cc2)cc1	1	-1	-10	1	·	·
Cc1ccc(N(CC(O)CN2CCOCC2)S(=O)(=O)c2ccc([N+](=O)[O-])cc2)cc1 (configuration not stated)	-1	0	5	9	·	·
O=C(c1ccc(F)cc1)N(Cc1cccnc1)Cc1cc2ccccc2[nH]c1=O	7.0*	0	1	-3	1	12
CCc1nc2sc3c(c2c(=O)n1-c1cccc(C)c1)CCCC3	2	0	-6	-11	·	·
O=C(/C=C/c1ccccc1Cl)NCc1ccco1	0	0	11	-27	·	·
CC(=O)Nc1ccc(Nc2nc(Nc3cccc(N(C)C)c3)ncc2C)cc1	5.5*	0	7	8	-1	-12
CCOc1ccccc1NS(=O)(=O)c1ccc(OC)c(Cl)c1	5.5*	0	-5	2	-1	-4
Fc1cc(-c2nc(Nc3ccc(N4CCOCC4)cc3)ncc2F)cc(N2CCOCC2)c1	1	0	-2	1	·	·
COc1ccc(NC(=O)C2C3CCC(C3=C(C)C)C2C(=O)O)cc1 (configuration not stated)	5.5*	0	-5	-5	2	21
CCOC(=O)c1sc2nc3c(c(-c4ccco4)c2c1N)CCCC3	0	1	1	8	·	·
O=C(O)CSc1nc(-c2ccccc2)cc(C(F)F)n1	-1	0	-3	1	·	·
Cc1ccc(NC(=O)COc2ccccc2C(=O)NC(C)c2ccccc2)cc1[N+](=O)[O-] (configuration not stated)	7.1*	0	17	10	0	-13
C/C(=N/NC(=O)CNS(=O)(=O)c1ccccc1)c1ccc(C)cc1	0	0	10	-12	·	·
O=C(CSc1nc2ncccc2[nH]1)Nc1ccc(F)c(Cl)c1	7.2*	0	7	4	0	0
COc1ccc(Cl)cc1S(=O)(=O)N1CCCC(C(=O)NCC(N)=O)C1 (configuration not stated)	7.4*	0	-2	-6	1	6
C=CCn1c(/N=C/c2ccc(OC)cc2)nc2ccccc21	5.0*	0	6	5	2	12
O=C(Nc1ccc(-c2cn[nH]c2)cc1)OCc1ccccc1	-1	0	0	-14	·	·
Cc1cc(C)n(Cc2cccc(C(=O)N/N=C/c3ccc(O)cc3O)c2)n1	0	-1	22	18	·	·
CCCCn1c(C)nc2c(sc3nc4c(cc32)COC(C)(C)C4)c1=O	9.0*	0	20	-34	1	1
